The record followed here is PubChem BioAssay (Tox21).

A number with no mark means an inactive call. Results filed as inconclusive are left out. The source made the active and inactive calls. Unless noted, calls come from the whole dose curve.

Test [1] is described as follows: Nuclear factor erythroid 2-related factor 2/antioxidant responsive element (Nrf2/ARE) small molecule agonists: qHTS cell viability counter screen in human keratinocytes (AID 1919968; active = well fitted curve in the direction sought with a large enough effect in the repeat runs; an effect the other way counts as inactive or inconclusive; note: nearly all actives have a fitted effect of over 55% in size; note: potency is the fitted concentration of half-maximal effect). The procedure, abridged: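 KeratinoSens cells (HaCaT keratinocytes stably carrying an ARE-luciferase reporter) were seeded at 1,500 cells/well and rested 5 h at 37 C/5% CO2. They were then exposed to compounds in DMSO for 23 h. Viability was read by CellTiter-Fluor fluorescence after 1 h.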
(In general: Quantitative high-throughput screening tests each substance at several concentrations.)

Test [2] in a line: Nuclear factor erythroid 2-related factor 2/antioxidant responsive element (Nrf2/ARE) small molecule agonists: luciferase reporter gene qHTS assay in human keratinocytes (AID 1919969). Note: nearly all actives have a fitted effect of over 35% in size. Note: potency is the fitted concentration of half-maximal effect.
The target of test [3] is KiSS-1 receptor (Homo sapiens) (UniProt Q969F8). As to the kind of experiment: Human kisspeptin (KISS1R) small molecule agonists, calcium flux assay in KISS1R-HEK293 cells (AID 1920064; active = well fitted curve in the direction sought with a large enough effect in the repeat runs; an effect the other way counts as inactive or inconclusive). The procedure, abridged: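 HEK293 cells stably expressing human KISS1R were plated 18 h at 37 °C, loaded with calcium dye for 1 h at 37 °C, then given compound by pin tool. Fluorescence (Ex/Em 480/540) was read kinetically for 3 min.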

The nature of test [4]: G protein-coupled receptor (GPCR) small molecule agonists, calcium flux assay: HEK293 wild type cell line counter screen (AID 1920065). The procedure, abridged: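 Cells were plated and cultured 18 h at 37 C/5% CO2, then loaded with calcium dye for 1 h at 37 C. Compounds in DMSO were pin-transferred in agonist mode, and fluorescence (Ex/Em 480/540) was read kinetically for 3 min at 1 s intervals.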

Test [5] is described as follows: p53 small molecule agonists, cell-based qHTS assay with rat liver microsomes: qHTS cell viability counter screen (AID 1963580). Note: nearly all actives have a fitted effect of over 45% in size. Note: potency is the fitted concentration of half-maximal effect. The procedure, abridged:
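p53RE-bla HCT-116 cells were exposed 16 h at 37 C to compounds with rat liver microsomes (0.5 mg/mL) and NADPH (0.5 mg/mL). Viability was measured in the same wells as ATP content by CellTiter-Glo luminescence.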

Test [6] in a line: p53 small molecule agonists, cell-based qHTS assay: qHTS cell viability counter screen (AID 1963581). Note: nearly all actives have a fitted effect of over 45% in size. The procedure, abridged: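 p53RE-bla HCT-116 cells were exposed to compounds for 16 h at 37 C; after the beta-lactamase FRET read in the same wells, CellTiter-Glo was added and luminescence (intracellular ATP) read after 30 min at room temperature.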
For test [7], the target named is 5-hydroxytryptamine receptor 2A (Homo sapiens) (UniProt P28223). As to the kind of experiment: 5-hydroxytryptamine receptor 2A (HTR2A) small molecule antagonists, cell-based qHTS assay (AID 1963586). Note: nearly all actives have a fitted effect of over 45% in size. Note: potency is the fitted concentration of half-maximal effect. The procedure, abridged:
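Antagonist-mode intracellular calcium assay: DOI (4 nM) added after 5 min compound pre-incubation at room temperature to dye-loaded HTR2A-CHO cells. Fluorescence followed for 3 min, sampled every second.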

For test [8] the target is unchanged. As to the kind of experiment: 5-hydroxytryptamine receptor 2A (HTR2A) small molecule agonists, cell-based qHTS assay (AID 1963587). Note: nearly all actives have a fitted effect of over 30% in size. Note: potency is the fitted concentration of half-maximal effect. The procedure, abridged:
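CHO cells stably expressing human HTR2A, plated 18 h, loaded with calcium dye 1 h at 37 C. Agonist mode: compounds added and intracellular calcium fluorescence recorded kinetically for 2 min at 1 sec intervals.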

Test [9] has as its target Muscarinic acetylcholine receptor M1 (Homo sapiens) (UniProt P11229). As to the kind of experiment: Cholinergic receptor muscarinic 1 (CHRM1) small molecule antagonists, cell-based qHTS assay (AID 1963588). Note: nearly all actives have a fitted effect of over 40% in size. The procedure, abridged: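 CHRM1-CHO calcium-flux assay, antagonist mode. Cells were seeded 18 h, dye-loaded 1 h at 37 C and given compound for 5 min at RT, then acetylcholine was added at 50nM. FDSS fluorescence was read 3 min; 15 concentrations, three runs.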

Test [10] has the same target. As to the kind of experiment: Cholinergic receptor muscarinic 1 (CHRM1) small molecule agonists, cell-based qHTS assay (AID 1963589). Note: nearly all actives have a fitted effect of over 35% in size. The procedure, abridged:
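CHO cells stably expressing human CHRM1, seeded 18 h at 37 C/5% CO2, dye-loaded 1 h at 37 C, then given compound in agonist mode; intracellular calcium fluorescence read kinetically at 1 s intervals. Fifteen concentrations, three independent runs.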

Test [11] concerns the target D(2) dopamine receptor (Homo sapiens) (UniProt P14416). As to the kind of experiment: Dopamine D2 receptor (DRD2) small molecule agonists, cell-based qHTS assay (AID 1963594). Note: nearly all actives have a fitted effect of over 35% in size. The procedure, abridged:
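HEK293 cells stably expressing human DRD2, pre-treated with PDE inhibitor Ro20-1724 (0.1 mM final) and compound 10 min at room temperature, then stimulated with NKH477 (200nM […]) for 30 min. cAMP read by HTRF (665/620 nm).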

Test [12] is described as follows: p53 small molecule agonists, cell-based qHTS assay with human liver microsomes (AID 1963577). The procedure, abridged:
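p53RE-bla reporter cells were pre-incubated 5 h at 37 C, then treated with compounds plus human liver microsomes (0.5 mg/mL final) and NADPH (0.5 mg/mL final) for 16 h at 37 C. Beta-lactamase activity was read by LiveBLAzer fluorescence after 2 h at room temperature.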

Test [13] is described as follows: p53 small molecule agonists, cell-based qHTS assay with rat liver microsomes (AID 1963578). The procedure, abridged: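 p53RE-bla cells were exposed to compounds together with rat liver microsomes (0.5 mg/mL final) and NADPH (0.5 mg/mL final) for 16 h at 37 C, then read by LiveBLAzer beta-lactamase fluorescence after 2 h at room temperature.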
Test [14] in a line: p53 small molecule agonists, cell-based qHTS assay with human liver microsomes: qHTS cell viability counter screen (AID 1963579). Note: nearly all actives have a fitted effect of over 45% in size. Note: potency is the fitted concentration of half-maximal effect. The procedure, abridged: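 p53RE-bla cells (4,000/well) were pre-incubated 5 h at 37 C, then given compounds in DMSO plus human liver microsomes (0.5 mg/mL final) and NADPH (0.5 mg/mL final) for 16 h at 37 C. Viability was read by CellTiter-Glo luminescence.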

The nature of test [15]: p53 small molecule agonists, cell-based qHTS assay (AID 1963582; active = well fitted activation curve with a large enough effect in the signal ratio in the repeat runs, not every such curve was filed as active; the % refers to the signal ratio). The procedure, abridged:
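p53RE-bla beta-lactamase reporter cells rested 5 h at 37 C/5% CO2, then received compounds in DMSO by pin transfer and were incubated 16 h at 37 C. LiveBLAzer B/G FRET substrate was loaded for 2 h at room temperature before fluorescence reading.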

The nature of test [16]: cAMP Responsive Elements (CRE) small molecule antagonists, cell-based qHTS assay (AID 1963591; active = well fitted inhibition curve with a large enough effect in the signal ratio in the repeat runs, not every such curve was filed as active; the % refers to the signal ratio). The procedure, abridged:
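CRE-bla HEK293T cells were plated 18 h at 37 °C/5% CO2, pinned with compound in DMSO, then stimulated with NKH477 at 0.25 uM final for 3 h. LiveBLAzer B/G FRET substrate was added and plates incubated 2 h at room temperature.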

Test [17] has as its target Beta-2 adrenergic receptor (Homo sapiens) (UniProt P07550). As to the kind of experiment: Adrenergic beta2 receptor (ADRB2) small molecule agonists, cell-based qHTS assay (AID 1963593).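 For activation: CHO cells stably overexpressing human ADRB2.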 Note: potency is the fitted concentration of half-maximal effect. The procedure, abridged: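 CHO cells stably over-expressing ADRB2 were plated overnight at 37C, then dosed with compounds plus a stimulation mix containing 100uM IBMX and 25uM Ro-20-1724 for 0.5hr at room temperature. cAMP was measured by HTRF competition, 1hr.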

Test [18] deals with D(2) dopamine receptor (Homo sapiens) (UniProt P14416). As to the kind of experiment: Dopamine D2 receptor (DRD2) small molecule antagonists, cell-based qHTS assay (AID 1963595; active = well fitted inhibition curve with a large enough effect in the signal ratio in the repeat runs, with a control signal flat; the % refers to the signal ratio; note: potency is the fitted concentration of half-maximal effect). The procedure, abridged:
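HEK293 cells stably expressing DRD2 were preincubated with 0.1 mM Ro20-1724, then with compound for 10 min at room temperature. Cells were stimulated with 200 nM NKH477 plus 12 nM quinpirole for 30 min, and cAMP was read by HTRF.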

Test [19] addresses Beta-2 adrenergic receptor (Homo sapiens) (UniProt P07550). As to the kind of experiment: Adrenergic beta2 receptor (ADRB2) small molecule antagonists, cell-based qHTS assay (AID 1963592). Note: series mostly up to about 92 µM; nearly all actives have a fitted effect of over 50% in size. The procedure, abridged:
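Cells (CHO, stable ADRB2 overexpression) incubated 18-20hr at 37C; compounds added from DMSO; agonist mix (1nM isoproterenol, 100uM IBMX, 25uM Ro-20-1724) added; 0.5hr RT; d2-cAMP and anti-cAMP-cryptate added; 1hr RT; 665/615 nm read.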

Test [20] in a line: cAMP Responsive Elements (CRE) small molecule agonists, cell-based qHTS assay (AID 1963590). The procedure, abridged: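 CRE-bla HEK 293T cells in DMEM with 10% dialyzed FBS, NEAA, pyruvate and 25 mM HEPES were plated 18 h at 37 C/5% CO2, then exposed to compounds in DMSO for 3 h before LiveBLAzer B/G FRET substrate addition.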
% is set by controls: 0 for no effect and ±100 for the full control effect.

Chain of KiSS-1 receptor (Homo sapiens) (Q969F8 whole entry, looked up): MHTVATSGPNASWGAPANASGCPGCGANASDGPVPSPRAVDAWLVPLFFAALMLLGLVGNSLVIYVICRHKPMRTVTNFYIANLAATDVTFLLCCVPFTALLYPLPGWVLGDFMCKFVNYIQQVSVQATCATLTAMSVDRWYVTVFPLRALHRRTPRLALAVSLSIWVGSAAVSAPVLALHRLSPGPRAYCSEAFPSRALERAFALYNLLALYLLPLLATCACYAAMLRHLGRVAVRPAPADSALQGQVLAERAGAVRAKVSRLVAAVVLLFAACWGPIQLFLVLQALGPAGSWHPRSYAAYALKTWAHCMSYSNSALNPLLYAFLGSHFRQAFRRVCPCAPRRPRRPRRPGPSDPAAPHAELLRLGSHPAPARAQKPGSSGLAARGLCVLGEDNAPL
Chain of D(2) dopamine receptor (Homo sapiens) (P14416 whole entry, looked up): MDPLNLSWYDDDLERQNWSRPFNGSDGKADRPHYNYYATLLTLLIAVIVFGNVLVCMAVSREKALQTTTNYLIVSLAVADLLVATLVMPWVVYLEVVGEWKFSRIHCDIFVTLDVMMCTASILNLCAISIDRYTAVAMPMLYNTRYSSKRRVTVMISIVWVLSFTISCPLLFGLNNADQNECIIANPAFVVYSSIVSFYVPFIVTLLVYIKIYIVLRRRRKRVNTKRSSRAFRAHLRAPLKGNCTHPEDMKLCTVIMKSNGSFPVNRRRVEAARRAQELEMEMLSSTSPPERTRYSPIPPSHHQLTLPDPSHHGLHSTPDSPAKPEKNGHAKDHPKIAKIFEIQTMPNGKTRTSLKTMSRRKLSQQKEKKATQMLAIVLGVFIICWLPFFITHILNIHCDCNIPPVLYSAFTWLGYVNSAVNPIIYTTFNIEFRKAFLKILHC
Chain of 5-hydroxytryptamine receptor 2A (Homo sapiens) (P28223 whole entry, looked up): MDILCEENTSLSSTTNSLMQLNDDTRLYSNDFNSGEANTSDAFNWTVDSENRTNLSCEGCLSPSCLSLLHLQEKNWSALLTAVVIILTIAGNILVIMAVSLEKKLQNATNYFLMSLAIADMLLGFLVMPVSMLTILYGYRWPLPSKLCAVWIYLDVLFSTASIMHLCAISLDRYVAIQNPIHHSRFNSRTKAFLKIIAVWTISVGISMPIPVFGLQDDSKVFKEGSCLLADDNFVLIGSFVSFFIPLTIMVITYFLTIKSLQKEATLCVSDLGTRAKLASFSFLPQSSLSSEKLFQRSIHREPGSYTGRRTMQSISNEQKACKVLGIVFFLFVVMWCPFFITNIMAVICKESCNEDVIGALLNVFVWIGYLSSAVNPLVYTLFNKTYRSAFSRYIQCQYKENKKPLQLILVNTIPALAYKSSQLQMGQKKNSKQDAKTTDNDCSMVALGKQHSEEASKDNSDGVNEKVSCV
Chain of Muscarinic acetylcholine receptor M1 (Homo sapiens) (P11229 whole entry, looked up): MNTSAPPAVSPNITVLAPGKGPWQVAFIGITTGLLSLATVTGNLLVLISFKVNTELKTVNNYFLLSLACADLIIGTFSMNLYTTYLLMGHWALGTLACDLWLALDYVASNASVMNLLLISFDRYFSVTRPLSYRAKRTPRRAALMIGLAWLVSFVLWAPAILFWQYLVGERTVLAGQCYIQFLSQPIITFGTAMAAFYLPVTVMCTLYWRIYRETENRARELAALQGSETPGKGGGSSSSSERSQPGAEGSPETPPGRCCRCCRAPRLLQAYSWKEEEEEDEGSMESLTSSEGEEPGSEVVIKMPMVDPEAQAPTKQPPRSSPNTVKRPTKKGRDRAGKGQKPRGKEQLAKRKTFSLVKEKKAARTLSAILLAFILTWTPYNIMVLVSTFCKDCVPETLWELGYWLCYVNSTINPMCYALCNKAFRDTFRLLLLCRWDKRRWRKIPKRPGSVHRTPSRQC
Chain of Beta-2 adrenergic receptor (Homo sapiens) (P07550 whole entry, looked up): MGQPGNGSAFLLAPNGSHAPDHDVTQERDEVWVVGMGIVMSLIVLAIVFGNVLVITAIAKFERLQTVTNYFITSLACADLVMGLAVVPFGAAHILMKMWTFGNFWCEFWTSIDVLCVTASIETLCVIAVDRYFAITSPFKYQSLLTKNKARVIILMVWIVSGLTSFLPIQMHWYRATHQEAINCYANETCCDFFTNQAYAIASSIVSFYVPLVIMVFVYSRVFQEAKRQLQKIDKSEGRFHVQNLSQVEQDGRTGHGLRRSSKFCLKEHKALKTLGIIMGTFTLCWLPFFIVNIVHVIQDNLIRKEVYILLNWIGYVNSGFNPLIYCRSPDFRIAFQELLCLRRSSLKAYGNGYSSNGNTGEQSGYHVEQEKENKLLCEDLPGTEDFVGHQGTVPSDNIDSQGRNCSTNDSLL

As for `CC1(C)CCC(Cc2ccc(Cl)cc2)C1(O)Cn1cncn1` (stereo not drawn), the Potency result in [1], in test [2], in test [3], in [4], in test [5] and in test [6] was “inactive” throughout. The Potency result in [9], in [10] and in test [11] was “inactive” each time. Further, the results for the Potency in test [7] and in [8] were 16.8 µM (active) and 49 µM (active), respectively.

Consider `CC(C)(C)NC[C@H](O)c1ccc(O)cc1Cl`, for which the Potency result in test [1], in test [2], in test [4], in test [12], in test [13] and in [14] was “inactive” throughout. Moreover, the Potency entry in test [6], in [15], in test [8], in test [9], in [16] and in [11] was “inactive” in each case. Besides, the Potency in [17] was 0.006 µM (active); in [18] it was 0.0841 µM (active).

In the case of `[Cl][Sn]([c]1ccccc1)([c]1ccccc1)[c]1ccccc1`, the Potency in test [1] was 1.03 µM (active); in test [2], 0.58 µM (active); in test [14] it was 6.14 µM (active); in [5] it was 6.14 µM (active); in test [8], 10.4 µM (active); in test [18], 7.3 µM (active). Further, the activation in test [3] was 2.74% [at 15.8 µM]; in test [4] it was 4.28% [at 11.8 µM]; in test [13] it was -5.37% [at 13.6 µM]; in test [10] it was 2.71% [at 15.8 µM]; in test [11], 8.68% [at 19 µM]. The figures for the activity, negative = inhibition in test [7] and in test [9] were -29.3% [at 12.7 µM] and -4.75% [at 12.6 µM], respectively. In test [19], the activity change, negative = inhibition was 1.04% [at 19 µM].

Take `O=C1C=CC(=O)c2ccccc21`: the Potency in test [1] is 15.4 µM (active); in [2] it was 6.11 µM (active); in [5], 20.4 µM (active); in test [8], 21.9 µM (active). For the same compound, the Potency result in test [3], in [4], in [13], in [6], in test [15] and in test [9] was “inactive” in each case. In addition, the Potency entry in [10], in test [19] and in test [11] was “inactive” each time.

As to `C=C(C)C(=O)OCCCCOC(=O)C(=C)C`, the Potency entry in test [1], in [2], in test [3], in [4], in [6] and in [7] was “inactive” in each case. Also, the Potency entry in test [8], in test [9], in [10], in [20], in test [16] and in test [19] was “inactive” each time. The Potency entry in test [17], in test [11] and in test [18] was “inactive” each time.

In the case of `NNC(N)=O`, the Potency result in test [1], in test [2], in [3], in test [4], in [5] and in [6] was “inactive” throughout. Besides, the Potency result in test [7], in [8], in [9], in [10], in test [20] and in [19] was “inactive” each time. Besides, the Potency entry in test [17], in test [11] and in test [18] was “inactive” in each case.

In the case of `CNC(=O)CSP(=O)(OC)OC`, the Potency entry in [1], in [2], in test [3], in [4], in [14] and in [5] was “inactive” each time. For the same compound, the Potency entry in [7], in test [8], in test [9], in test [10], in [20] and in test [16] was “inactive” in each case. Besides, the Potency result in test [19], in test [17], in test [11] and in test [18] was “inactive” in each case.
